# Results from PubChem BioAssay AID1626 (SRMLSC, 2009).
# The campaign covered roughly 220,000 compounds. About 2,000 (0.91%) were called active. Roughly 2% stayed inconclusive and do not appear here. Rule as the data show it: inconclusive = inhibition above about 80% without an active follow-up result; inactive = below that; test concentration not stated here. The list is a sample of the results. Potency and affinity values are given separately.
# Experiment: M. tuberculosis H37Rv growth inhibitors, H37Rv strain (AID 1626);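 also: bacteria incubated seven days before Alamar blue readout; 0% = bacteria only wells and 100% = bacteria with antibiotic wells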
# Conditions: stronger effect = higher value, concentration not given here
row,SMILES,inhibition
1,COc1ccc(N(C(=O)CNC(=O)c2cccs2)C(C(=O)NCC2CCCO2)c2ccccc2)cc1OC (configuration not stated),-7.89% (inactive)
2,Cc1ccc(C(=O)N2CCN(c3ccc([N+](=O)[O-])cc3-n3cccc3)CC2)cc1,33.7% (inactive)
3,O=C(c1ccc(F)cc1)N1CCN(c2ccc([N+](=O)[O-])cc2-n2cccc2)CC1,20.4% (inactive)
4,COCC(C)NC(=S)NC(=O)c1cc(S(=O)(=O)N2CCOCC2)ccc1C (configuration not stated),4.56% (inactive)
5,COc1cccc(NC(C(=O)Nc2cccc(C(C)=O)c2)c2ccccc2)c1 (configuration not stated),6.16% (inactive)
6,Cc1cc(C)c2nc(Nc3nc(-c4ccccc4)cc(=O)[nH]3)nc(C)c2c1,2.35% (inactive)
7,CC1CCc2cc(F)cc3c(=O)c(C(=O)O)cn1c23 (configuration not stated),14.4% (inactive)
8,O=C(O)c1cn(C2CCCCC2)c2ccccc2c1=O,-2.4% (inactive)
9,CCOC(=O)c1cn(C2CC2)c2c(F)c(F)c(F)cc2c1=O,-2.19% (inactive)
10,Cc1c(-n2cc(C(=O)O)c(=O)c3cc(F)c(N4CCCC(O)C4)c(F)c32)c(=O)n(-c2ccccc2)n1C (configuration not stated),-0.64% (inactive)
11,CCn1cc(C(=O)O)c(=O)c2cc(F)c(N3CCN(C(=S)NC(=O)c4ccc(F)cc4)CC3)cc21,15.9% (inactive)
12,Cc1cccc(-c2cc(=O)c(C(=O)O)cn2-c2ccc(F)cc2F)c1,-8.14% (inactive)
13,CC1CCCCC1NC(=O)COC(=O)CNC(=O)c1cccc(F)c1 (configuration not stated),-0.59% (inactive)
14,CP(=O)(O)CN1CCCCC1,-1.04% (inactive)
15,NS(=O)(=O)c1ccc(CCNC(=O)CSc2nc3ccccc3c(=O)n2CCN2CCOCC2)cc1,-2.17% (inactive)
16,O=C(O)c1ccccc1C(=O)NCCc1c(C(=O)O)[nH]c2ccc(F)cc12,-5.11% (inactive)
17,Cc1ccc(NC(=S)NCCc2ccc(F)cc2)c(C)c1,6.97% (inactive)
18,O=C(N/N=C/c1ccccc1F)NC1CCCCC1,6.4% (inactive)
19,CNC(=S)NNC(=O)c1noc(C)c1C(=O)N1CCN(C(c2ccccc2)c2ccccc2)CC1,4.63% (inactive)
20,O=C(NNC(=O)c1ccc(F)cc1F)c1ccc2c(c1)OCO2,-6.81% (inactive)
21,COc1cccc(-c2nnc(NC(C)=O)o2)c1,7.53% (inactive)

row,SMILES,inhibition
1,COc1cccc(-c2nnc(NC(=O)C(C)C)o2)c1,59.4% (inactive)
2,COc1ccccc1C(=O)Nc1nnc(-c2ccc(F)cc2)o1,9.06% (inactive)
3,COc1ccccc1C(=O)NNC(=O)c1ccc(Cl)cc1,0.09% (inactive)
4,O=C(Nc1nnc(-c2ccc(Cl)cc2)o1)Nc1ccccc1Cl,-6.02% (inactive)
5,O=C(Nc1nnc(-c2ccncc2)o1)c1ccccc1F,1.42% (inactive)
6,Cc1ccc(-c2csc3nc(-c4ccncc4)[nH]c(=O)c23)cc1,3.27% (inactive)
7,Cc1cccc(N2CCN(C(=O)Cn3cccc3)CC2)c1C,3.88% (inactive)
8,Cc1ccc(/C=N/N2CCN(Cc3ccccc3)CC2)s1,-23% (inactive)
9,COc1ccc(C2=NOC(C)(c3nnc(-c4ccc(F)cc4)o3)C2)cc1 (configuration not stated),-6.66% (inactive)
10,Cc1cccc(CC2CC(=O)N(c3ncccn3)C2=O)c1 (configuration not stated),-7.53% (inactive)
11,Cc1ccc(CC2C(=O)N(c3ncccn3)C(=O)C2C)cc1 (configuration not stated),-0.53% (inactive)
12,O=C(CSc1nnnn1-c1ccccc1)Nc1ncc(Cc2ccccc2Cl)s1,0.66% (inactive)
13,N#CCC(=O)Nc1ncc(Cc2ccccc2Cl)s1,5.63% (inactive)
14,CNc1ncc(Cc2ccccc2)s1,14.7% (inactive)
15,Cc1ccc(Cc2cnc(N3C(=N)SC(c4ccccc4)C3=O)s2)cc1 (configuration not stated),1.22% (inactive)
16,Cc1ccc(CC2CC(=O)N(c3ncccn3)C2=O)cc1 (configuration not stated),-1.69% (inactive)
17,Cc1cccc(Cc2cnc(NC(=O)c3ccc(C)o3)s2)c1,21.9% (inactive)
18,CCCn1c(=S)[nH]c2cc(C(=O)N3CCc4ccccc4C3)ccc2c1=O,-2.54% (inactive)
19,CC(C)(C)OC(=O)N1CC(O)CC1C(=O)OCC(=O)c1ccccc1 (configuration not stated),-11.3% (inactive)
20,CC(O)CNC(=O)Cc1cc(=O)[nH]c(=O)[nH]1 (configuration not stated),-2.41% (inactive)
21,Cc1ccc2cc(CCNC(=O)C(C)(C)C)c(=O)[nH]c2c1,4.44% (inactive)

row,SMILES,inhibition
1,Cc1nn(C)cc1CN1CCC(CO)(CCOc2ccccc2)CC1,-0.32% (inactive)
2,Cc1ccc(CNC(=O)C2CNc3cc(C)ccc3O2)cc1 (configuration not stated),11.1% (inactive)
3,CC(C)CN(CCCNC(=O)CN1C(=O)COc2ccc(S(=O)(=O)N3CCCC3)cc21)CC(C)C,-2.35% (inactive)
4,CNC(=O)/C(C#N)=C\c1ccc(CNS(=O)(=O)c2ccccc2)o1,-2.69% (inactive)
5,COc1ccc(N2CCc3c(C)nc(SC)nc32)cc1,11% (inactive)
6,CSc1nc(C)c2c(n1)N(c1ccc(F)cc1)CC2,5.51% (inactive)
7,CC(C)(C)OC(=O)NCCc1nnc(SCc2cccc(Cl)c2)o1,13.5% (inactive)
8,Cc1nc2nc[nH]n2c(=O)c1C/C=C/c1ccccc1,-3.13% (inactive)
9,Cc1nc2nc(N)nn2c(C)c1C/C=C/c1ccccc1,-9.36% (inactive)
10,Cc1ccnc(NC(=O)CCC(=O)N(CC(=O)NCc2ccccc2)Cc2cccs2)c1,6.51% (inactive)
11,Cc1cc2nccc(-c3ccncc3)n2n1,2.36% (inactive)
12,N#CCC1c2ccccc2CCN1C(=O)Nc1ccc(Cl)cc1 (configuration not stated),-4.15% (inactive)
13,N#CCC1c2ccccc2CCN1C(=O)Nc1cccc(C(F)(F)F)c1 (configuration not stated),-1.17% (inactive)
14,C=CCN=C1SCC(=O)N1S(=O)(=O)c1ccccc1,6.81% (inactive)
15,Cc1ccn2c(CNC(C)CCn3cccn3)c(C(=O)N3CCCCCC3)nc2c1 (configuration not stated),-0.19% (inactive)
16,COc1ccccc1N1CCN(c2ncnc3c2oc2ccccc23)CC1,-5.65% (inactive)
17,Cc1nc(N2CCC(C)CC2)c2oc3ccccc3c2n1,10% (inactive)
18,Cc1nc(N2CCN(Cc3nc4ccccc4[nH]3)CC2)c2oc3ccccc3c2n1,-2.88% (inactive)
19,Cc1nc(N2CCOCC2)c2oc3ccccc3c2n1,-2.79% (inactive)
20,CN(CC(=O)Nc1ccccn1)S(=O)(=O)c1ccc(Cl)cc1,-2.26% (inactive)
